For some of these results: Measured potencies and affinities stand elsewhere.
Experiments:
Design in all cases: scale not given: direction of the effect not stated beside the values
[1] = target: Protein translocase subunit SecA (Escherichia coli (strain K12)) (UniProt P10408); experiment: Assay to Identify E. coli SecA ATPase Inhibitors; assay type: functional; settings: 30 µM
[2] = target: T1, Ubiquitin-activating enzyme e1, putative (Leishmania donovani (strain BPK282A1)) (UniProt E9BSI1); experiment: Leishmania donovani Ubiquitin Activating Enzyme (LdE1); assay type: functional; settings: 30 µM
T1 sequence (whole entry): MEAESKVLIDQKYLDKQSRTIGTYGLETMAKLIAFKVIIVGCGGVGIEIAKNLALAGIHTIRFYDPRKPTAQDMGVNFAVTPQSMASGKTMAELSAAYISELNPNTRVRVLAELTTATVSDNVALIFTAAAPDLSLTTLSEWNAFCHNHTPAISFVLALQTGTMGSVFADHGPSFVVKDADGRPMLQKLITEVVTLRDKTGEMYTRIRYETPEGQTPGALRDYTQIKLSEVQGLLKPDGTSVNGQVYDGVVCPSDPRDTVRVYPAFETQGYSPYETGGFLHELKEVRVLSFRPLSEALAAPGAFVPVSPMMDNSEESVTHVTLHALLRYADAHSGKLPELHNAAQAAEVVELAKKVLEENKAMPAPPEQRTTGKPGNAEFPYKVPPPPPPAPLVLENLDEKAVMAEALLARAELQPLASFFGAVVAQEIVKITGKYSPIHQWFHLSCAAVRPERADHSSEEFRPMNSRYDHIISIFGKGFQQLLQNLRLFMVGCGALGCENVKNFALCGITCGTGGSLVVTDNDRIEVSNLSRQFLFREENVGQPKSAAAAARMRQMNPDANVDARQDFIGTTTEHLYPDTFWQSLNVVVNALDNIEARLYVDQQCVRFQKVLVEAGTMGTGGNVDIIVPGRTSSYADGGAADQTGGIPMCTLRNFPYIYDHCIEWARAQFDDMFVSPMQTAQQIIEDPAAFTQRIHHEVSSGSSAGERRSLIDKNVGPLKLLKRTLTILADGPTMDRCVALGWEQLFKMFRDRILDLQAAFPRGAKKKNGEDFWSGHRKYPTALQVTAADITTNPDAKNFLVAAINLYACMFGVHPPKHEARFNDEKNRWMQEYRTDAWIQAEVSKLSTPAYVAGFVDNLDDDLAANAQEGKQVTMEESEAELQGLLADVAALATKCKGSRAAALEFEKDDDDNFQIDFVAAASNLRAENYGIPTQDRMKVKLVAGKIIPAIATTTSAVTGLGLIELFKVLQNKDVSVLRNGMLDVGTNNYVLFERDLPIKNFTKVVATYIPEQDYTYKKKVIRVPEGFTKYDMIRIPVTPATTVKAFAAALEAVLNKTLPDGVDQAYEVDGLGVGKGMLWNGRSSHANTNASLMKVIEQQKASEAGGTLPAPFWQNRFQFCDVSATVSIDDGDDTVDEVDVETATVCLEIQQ

[3] = target: AMP-activated protein kinase, AMPK (Homo sapiens) (UniProt P54646+O43741+P54619+Q9UGJ0+Q9Y478+Q13131+Q9UGI9); experiment: AMP-dependent Kinase enzyme assay. An in vitro enzyme assay that detects ADP turnover that is directly proportional to AMPK activity. This uses naive AMPK that is activated during the assay with MK-8722; assay type: functional; settings: 30 µM
[4] = target: Sialic acid-binding Ig-like lectin 9 (Homo sapiens) (UniProt Q9Y336); experiment: Hs-Siglec9 ALPHAscreen SOP 20170721; settings: 10 µM
[5] = tested on: Trypanosoma cruzi; experiment: Trypanosoma cruzi phosphomannomutase and mannose-1-phosphate guanylyltransferase assay; assay type: functional; settings: 10 µM
[6] = target: T2, Arginase-2, mitochondrial (Homo sapiens) (UniProt P78540); experiment: in vitro enzyme assay to detect the production of urea directly proportional to the activity of Arginase II; assay type: functional; settings: 33.3 µM; note: in the data most compounds retested in dose-response had high values
T2 sequence (whole entry): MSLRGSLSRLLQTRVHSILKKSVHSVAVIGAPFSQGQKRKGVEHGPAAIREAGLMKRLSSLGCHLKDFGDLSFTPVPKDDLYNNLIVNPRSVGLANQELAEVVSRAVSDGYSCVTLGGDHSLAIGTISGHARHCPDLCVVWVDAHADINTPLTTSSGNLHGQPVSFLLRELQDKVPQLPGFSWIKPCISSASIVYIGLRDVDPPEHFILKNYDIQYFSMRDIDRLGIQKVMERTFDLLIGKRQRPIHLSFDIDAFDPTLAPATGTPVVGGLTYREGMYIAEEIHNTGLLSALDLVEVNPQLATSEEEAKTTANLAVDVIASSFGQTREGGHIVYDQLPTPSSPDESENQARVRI

[7] = target: T3, Proteasome subunit beta (Trypanosoma cruzi) (UniProt O96673); experiment: Trypanosoma cruzi proteasome chymotrypsin-like activity (TcProtChymo) assay.; note: in the data most compounds retested in dose-response had high values; assay type: functional; settings: 9.37 µM
T3 sequence (whole entry): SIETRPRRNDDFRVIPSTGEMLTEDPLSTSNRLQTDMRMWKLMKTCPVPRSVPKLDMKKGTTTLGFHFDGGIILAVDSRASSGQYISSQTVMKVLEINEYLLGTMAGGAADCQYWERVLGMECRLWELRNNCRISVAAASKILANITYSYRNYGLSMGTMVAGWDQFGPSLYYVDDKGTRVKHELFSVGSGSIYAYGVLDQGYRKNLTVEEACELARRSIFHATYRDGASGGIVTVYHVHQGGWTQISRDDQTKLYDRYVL

[8] = organism: Homo sapiens; experiment: To identify inhibition of the IFN signalling (Jak-Stat) pathway via expression of an eGFP reporter gene under the control of an IFN-stimulated response element (ISRE) containing MxA promoter.; assay type: functional; settings: 30 µM
[9] = target: T4, Tyrosyl-tRNA synthetase, putative (Trypanosoma cruzi (strain CL Brener)) (UniProt Q4DSP6); experiment: Trypanosoma cruzi tyrosyl tRNA synthetase (TcYRS) _High Tyrosine SOP; assay type: functional; settings: 30 µM; note: in the data most compounds retested in dose-response had high values
T4 sequence (whole entry): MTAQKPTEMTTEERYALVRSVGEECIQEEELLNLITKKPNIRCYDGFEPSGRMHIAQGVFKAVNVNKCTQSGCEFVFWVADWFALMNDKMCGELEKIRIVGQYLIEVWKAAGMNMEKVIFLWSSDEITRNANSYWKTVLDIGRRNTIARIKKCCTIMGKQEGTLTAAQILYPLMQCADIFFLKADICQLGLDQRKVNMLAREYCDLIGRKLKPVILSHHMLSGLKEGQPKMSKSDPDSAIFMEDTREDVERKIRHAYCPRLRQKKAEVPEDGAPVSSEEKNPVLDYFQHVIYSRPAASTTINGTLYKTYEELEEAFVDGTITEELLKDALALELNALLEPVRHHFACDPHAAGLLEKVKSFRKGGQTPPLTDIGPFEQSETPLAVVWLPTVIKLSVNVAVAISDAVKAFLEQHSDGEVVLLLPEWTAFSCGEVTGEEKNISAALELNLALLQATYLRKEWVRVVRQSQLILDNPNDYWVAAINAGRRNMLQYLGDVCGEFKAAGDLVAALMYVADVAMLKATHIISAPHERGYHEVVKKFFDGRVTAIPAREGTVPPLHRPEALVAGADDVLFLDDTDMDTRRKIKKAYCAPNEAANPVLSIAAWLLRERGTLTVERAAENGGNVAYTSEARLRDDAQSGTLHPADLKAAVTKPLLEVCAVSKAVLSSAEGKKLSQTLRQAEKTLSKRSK

[10] = target: T4, Tyrosyl-tRNA synthetase, putative (Trypanosoma cruzi (strain CL Brener)); experiment: Trypanosoma cruzi tyrosyl tRNA synthetase (TcYRS) SOP; assay type: functional; settings: 30 µM
[11] = target: Chromo domain-containing protein 1 (Saccharomyces cerevisiae (strain ATCC 204508 / S288c) (Baker's yeast)) (UniProt P32657); experiment: ScCHD-1 Enzyme Inhibition Assay; assay type: functional; settings: 30 µM; note: in the data most compounds retested in dose-response had high values
Sequence of Chromo domain-containing protein 1 (Saccharomyces cerevisiae (strain ATCC 204508 / S288c) (Baker's yeast)) (P32657 whole entry, the tested form may be a part): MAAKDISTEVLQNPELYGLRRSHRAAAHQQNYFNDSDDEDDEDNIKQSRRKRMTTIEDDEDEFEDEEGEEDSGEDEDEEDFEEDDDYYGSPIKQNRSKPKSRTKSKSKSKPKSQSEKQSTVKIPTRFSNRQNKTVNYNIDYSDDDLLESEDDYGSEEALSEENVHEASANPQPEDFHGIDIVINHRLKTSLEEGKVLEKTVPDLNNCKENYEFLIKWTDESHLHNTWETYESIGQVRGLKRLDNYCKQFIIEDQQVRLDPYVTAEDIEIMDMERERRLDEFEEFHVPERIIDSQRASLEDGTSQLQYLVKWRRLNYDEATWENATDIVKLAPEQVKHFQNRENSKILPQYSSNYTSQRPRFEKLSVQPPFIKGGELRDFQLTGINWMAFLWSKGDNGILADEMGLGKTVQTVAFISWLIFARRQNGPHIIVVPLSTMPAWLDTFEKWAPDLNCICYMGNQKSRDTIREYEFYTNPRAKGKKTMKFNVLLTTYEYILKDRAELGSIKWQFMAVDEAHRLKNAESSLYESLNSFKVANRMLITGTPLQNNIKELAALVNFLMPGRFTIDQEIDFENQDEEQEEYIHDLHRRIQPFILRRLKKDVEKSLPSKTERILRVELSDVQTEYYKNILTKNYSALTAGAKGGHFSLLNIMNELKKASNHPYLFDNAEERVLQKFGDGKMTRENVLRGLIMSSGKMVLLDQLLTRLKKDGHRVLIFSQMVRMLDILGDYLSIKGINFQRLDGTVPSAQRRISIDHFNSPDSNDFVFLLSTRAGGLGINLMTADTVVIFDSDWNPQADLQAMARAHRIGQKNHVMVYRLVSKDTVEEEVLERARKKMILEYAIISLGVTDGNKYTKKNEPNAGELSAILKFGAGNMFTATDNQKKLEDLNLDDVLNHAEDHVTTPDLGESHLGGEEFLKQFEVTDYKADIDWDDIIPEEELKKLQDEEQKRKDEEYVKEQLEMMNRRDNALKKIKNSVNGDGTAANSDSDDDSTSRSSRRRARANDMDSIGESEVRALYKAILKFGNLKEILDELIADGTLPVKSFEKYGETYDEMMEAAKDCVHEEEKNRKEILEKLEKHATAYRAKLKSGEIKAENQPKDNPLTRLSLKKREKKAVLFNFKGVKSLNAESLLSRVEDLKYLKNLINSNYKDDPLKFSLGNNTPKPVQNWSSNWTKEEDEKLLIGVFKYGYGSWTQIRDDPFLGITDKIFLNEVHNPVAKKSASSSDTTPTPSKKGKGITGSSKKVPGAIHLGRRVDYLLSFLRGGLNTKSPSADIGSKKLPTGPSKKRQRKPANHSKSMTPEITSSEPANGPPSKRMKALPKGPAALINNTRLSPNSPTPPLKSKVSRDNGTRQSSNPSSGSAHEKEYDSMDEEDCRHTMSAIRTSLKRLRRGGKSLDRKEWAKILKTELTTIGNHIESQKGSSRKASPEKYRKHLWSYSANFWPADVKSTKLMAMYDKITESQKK

Sequence of Protein translocase subunit SecA (Escherichia coli (strain K12)) (P10408 whole entry): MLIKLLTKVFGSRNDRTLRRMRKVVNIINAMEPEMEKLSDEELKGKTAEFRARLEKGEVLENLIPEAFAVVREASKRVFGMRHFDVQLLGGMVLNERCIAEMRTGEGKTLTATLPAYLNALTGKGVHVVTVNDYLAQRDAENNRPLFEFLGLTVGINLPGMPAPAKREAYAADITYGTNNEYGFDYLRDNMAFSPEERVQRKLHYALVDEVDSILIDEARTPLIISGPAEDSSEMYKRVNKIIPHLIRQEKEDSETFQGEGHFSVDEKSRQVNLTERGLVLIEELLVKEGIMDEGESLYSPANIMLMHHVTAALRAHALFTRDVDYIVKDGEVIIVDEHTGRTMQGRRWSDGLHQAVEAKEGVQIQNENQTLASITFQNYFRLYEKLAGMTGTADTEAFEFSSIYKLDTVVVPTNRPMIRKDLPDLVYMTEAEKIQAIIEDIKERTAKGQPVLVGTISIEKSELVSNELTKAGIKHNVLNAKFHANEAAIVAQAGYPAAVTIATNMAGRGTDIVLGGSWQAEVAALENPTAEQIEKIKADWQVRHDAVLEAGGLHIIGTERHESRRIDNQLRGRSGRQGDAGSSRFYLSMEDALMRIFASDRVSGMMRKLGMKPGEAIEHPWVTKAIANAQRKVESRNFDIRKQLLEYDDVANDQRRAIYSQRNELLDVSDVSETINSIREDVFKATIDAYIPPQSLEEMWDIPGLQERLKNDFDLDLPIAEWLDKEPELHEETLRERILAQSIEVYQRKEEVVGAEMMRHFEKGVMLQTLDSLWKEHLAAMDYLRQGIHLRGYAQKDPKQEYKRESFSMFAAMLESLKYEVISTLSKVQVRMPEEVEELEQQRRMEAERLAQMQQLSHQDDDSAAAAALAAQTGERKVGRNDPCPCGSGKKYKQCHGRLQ
Sequence of Sialic acid-binding Ig-like lectin 9 (Homo sapiens) (Q9Y336 whole entry): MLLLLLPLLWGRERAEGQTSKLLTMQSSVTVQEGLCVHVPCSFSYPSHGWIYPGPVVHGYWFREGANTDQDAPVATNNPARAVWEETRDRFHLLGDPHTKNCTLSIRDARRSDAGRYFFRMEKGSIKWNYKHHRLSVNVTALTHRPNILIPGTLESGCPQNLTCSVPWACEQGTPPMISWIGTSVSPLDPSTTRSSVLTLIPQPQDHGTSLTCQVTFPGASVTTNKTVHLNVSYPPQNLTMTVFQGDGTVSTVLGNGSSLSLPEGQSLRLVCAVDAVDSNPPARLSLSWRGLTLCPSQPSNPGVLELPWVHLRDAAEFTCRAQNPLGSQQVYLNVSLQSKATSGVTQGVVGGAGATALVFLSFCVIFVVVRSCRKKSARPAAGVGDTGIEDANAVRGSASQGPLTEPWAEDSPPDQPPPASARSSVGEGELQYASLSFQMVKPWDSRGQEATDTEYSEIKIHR

Compound | Percent Effect [1] [%] | Percent Effect [2] [%] | Percent Effect [3] [%] | Percent Effect [4] [%] | Percent Effect [5] [%] | Percent Effect [6] [%] | Percent Effect [7] [%] | Percent Effect [8] [%] | Percent Effect [9] [%] | Percent Effect [10] [%] | Percent Effect [11] [%]
COc1ccc(OCc2sc(C3(O)CCCNCC3)nc2C)cc1 (stereo unspecified) | -4.47 | 9.46 | 3.29 | 4.34 | -1.58 | 3.48 | 4.52 | 2.06 | 3.23 | 6.49 | -17.3
Cc1cnc(CN(C)C2CCN(CC(=O)Nc3nncs3)C2)o1 (stereo unspecified) | -0.539 | 22.8 | -11 | -8.69 | -2.74 | 1.14 | 5 | 5.59 | 12.3 | 21.5 | -9.12
CCc1cnc(N2CCC3(CC2)CN(c2cccnc2)C(=O)CO3)nc1 | -5.43 | 0 | 2.98 | -2.45 | -3.03 | -4.78 | 7.01 | 26.6 | -4.32 | -7.69 | 6.26
Cc1nccnc1N1CC[C@@H](NC(=O)c2cnccn2)[C@H](O)C1 | -5.54 | 13.5 | -3.54 | 17.2 | 7.53 | 2.86 | 3.62 | 2.71 | 2.65 | 14.6 | -0.902
COCCn1cc(C(=O)N2CCCC2c2cc(C)no2)ccc1=O (stereo unspecified) | -2.03 | 8.11 | 1.75 | 2.51 | -0.965 | 2.38 | 9.48 | 1.94 | 7.94 | 12.2 | -3.51
Cc1cc2n(n1)CC(CNC1CCN(c3ccc(F)cc3)CC1)CN2 (stereo unspecified) | -2.69 | 8.11 | -9.27 | 18.6 | 6.35 | 15.1 | -0.0858 | -21.8 | 1.07 | 18.5 | -6.89
O=C(NCCCc1ccncc1)C1CCCN(Cc2ccco2)C1 (stereo unspecified) | -4.69 | 5.33 | 3.79 | -5.72 | -10.8 | 1.04 | 17.6 | 29.8 | -1.64 | 6.17 | -7.2
Cc1cc(C)n(CC2CN(CC(=O)Nc3c(C)n[nH]c3C)CCO2)n1 (stereo unspecified) | -3.28 | 15.6 | 2.77 | 0.0825 | -8.61 | 0 | 10.5 | 24.1 | 6.8 | 12.2 | -3.32
CC(=O)c1ccc(N2CCCC(CO)(CCOc3ccccc3)C2)nc1 (stereo unspecified) | -1.73 | 10.4 | 4.96 | 15.7 | 6.39 | -22.1 | 19.5 | 65.7 | 5.38 | 16.1 | -2.3
CCNC(=O)c1ccc(N2CCCC(c3nccn3C(C)C)C2)nc1 (stereo unspecified) | -2.94 | 8 | -3.44 | 14.3 | 5.16 | 20.3 | 11.2 | 6.3 | 3.83 | 11.1 | -4.72
CCOCC1CN(C(=O)N(C)C)Cc2nn(C)cc21 (stereo unspecified) | -3.04 | 8 | -0.352 | 2.29 | -0.579 | -40.3 | 8.03 | -8.7 | 1.04 | 10 | -7.3
